# Results as given in PubChem BioAssay (EPA / NIEHS).
# Results filed as inconclusive are left out. Calls of active or inactive are those of the source. The calls were made as follows, unless noted: active = hit-call score of the fitted dose curve at least 0.9, where 1 is the maximum; inactive = score below 0.9.
# Legend:
# [1] = biological target: human Peroxisome Proliferator-activated Receptor alpha (PPARa), PPARA (gene 5465) (UniProt Q07869); experiment: NVS_NR_hPPARa: NovaScreen (NVS) Nuclear Receptor Binding Assay for human Peroxisome Proliferator-activated Receptor alpha (PPARa) (AID 2283359; active = hit-call score of the fitted dose curve at least 0.9, where 1 is the maximum;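 also: activity means loss of TR-FRET signal versus DMSO baseline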)
# Outline: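 Cell-free TR-FRET binding assay with extracted PPARα protein, read 1 h after dosing. Primary screen in duplicate at 25 uM, with actives retested in concentration series. Loss of signal versus DMSO.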
# [2] = CEETOX_H295R_ESTRADIOL: CeeTox H295R High-throughput Steroidogenesis Assay for Estradiol (AID 2283440); details: actives raise or lower the signal;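 also: estradiol secreted into medium quantified by LC-MS/MS after dansyl derivatisation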
# Outline: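 Following OECD 456 with minor changes, H295R cells received 10 uM forskolin for 48 h and then test chemical for 48 h. Hormone output was read by HPLC-MS/MS, with cytotoxic concentrations diluted until MTT viability reached ≥70%.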
# [3] = CEETOX_H295R_ESTRONE: CeeTox H295R High-throughput Steroidogenesis Assay for Estrone (AID 2283441); details: actives raise or lower the signal;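 also: estrone secreted into medium measured by LC-MS/MS after dansyl derivatization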;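 as to AC50: human adrenal H295R cells prestimulated with forskolin for two days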
# Outline: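 H295R cells; 48 h forskolin (10 uM) prestimulation; 48 h compound exposure, 0.1% DMSO final. Medium estrone: MTBE extraction, dansyl derivatization, HPLC-MS/MS. Bidirectional fit vs DMSO.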
# [4] = CCTE_Shafer_MEA_dev_bursting_electrodes_number: CCTE's Neural Network Formation Assay for Number of Bursting Electrodes, Shafer Lab (AID 2284043; active = hit-call score of the fitted dose curve at least 0.9, where 1 is the maximum;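 as to AC50: potency is for loss of bursting electrodes relative to DMSO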)
# Outline: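 Primary rat cortical neurons plated on 16-electrode MEA wells, exposed from day 0 with compound renewed at DIV 5 and 9. Electrodes bursting ≥1 burst per 2 min counted on days 5, 7, 9 and 12; trapezoidal AUC across days, fitted for loss versus DMSO.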
# [5] = CCTE_Shafer_MEA_dev_mutual_information_norm: CCTE's Neural Network Formation Assay for Mutual Information Normalization, Shafer Lab (AID 2284091);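 as to AC50: mutual information between electrodes summarised as area under curve across four recording days; potency is for a decrease in mutual information relative to DMSO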
# Outline: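 Primary rat cortical neurons on PEI-coated 48-well MEA plates, 1.5 x 10^5 cells/well, exposed from day 0 through day 12 with re-dosing at DIV 5 and 9. Mutual information between electrodes recorded days 5, 7, 9, 12; trapezoidal AUC, loss-of-signal fit versus DMSO.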
# [6] = CCTE_Shafer_MEA_dev_correlation_coefficient_mean: CCTE's Neural Network Formation Assay for Mean Correlation Coefficient, Shafer Lab (AID 2284093);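 as to AC50: well mean pairwise spike train correlation integrated as AUC over recording days 5 to 12; potency fitted for loss of correlation relative to DMSO vehicle wells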
# Outline: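 Extracellular firing from rat cortical networks on 48-well MEAs, DMSO-referenced, negative fitting direction. Compound present from plating to DIV12; mean pairwise correlation per well integrated over DIV5–12 recordings by trapezoidal AUC.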
# [7] = IUF_NPC1a_proliferation_area_72hr: Leibniz Research Institute for Environmental Medicine (IUF) 72-hour Neural Progenitor Cell Proliferation Area Assay (NPC1a) (AID 2284208)
# Outline: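 Proliferation is scored as sphere area gain in primary human fetal neural progenitors treated for 72 h in EGF/FGF-containing medium. Viability, LDH and BrdU readouts come from the same wells.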
# [8] = IUF_NPC1_viability_72hr: Viability Assessment at 72 hours in the Leibniz Research Institute for Environmental Medicine (IUF) Neural Progenitor Cell Proliferation Assay (NPC1) (AID 2284209)
# Outline: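 Each well receives one 0.3 mm progenitor sphere from fetal brain cortex; test chemical is added at plating and left three days. Viability comes from alamar blue fluorescence, multiplexed with LDH and BrdU readouts in the same well.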
# [9] = TAMU_PeakParms_SingleDonor1434_Chronotropy: Texas A&M University (TAMU) 1.5-hr Human Induced Pluripotent Stem Cell (iPSC)-derived Cardiomyocytes Calcium (Ca+2) Flux Assay for Cardiotoxicity: Chronotropy (changes in peak frequency) (AID 2284217); details: actives raise or lower the signal
# Outline: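 Using fluorescent Ca2+ flux, average beats per second are measured in human iPSC-derived cardiomyocytes treated 90 min (0.5% DMSO vehicle, 0.2–100 uM). Non-beating data points are removed; activity is modeled in both directions relative to DMSO controls.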
# [10] = IUF_NPC2c_oligodendrocyte_migration_120hr: Leibniz Research Institute for Environmental Medicine (IUF) 120-hour Neural Progenitor Cell Migration Assay for Oligodendrocyte Migration (NPC2c) (AID 2284297);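 also: O4-positive oligodendrocyte migration distance divided by radial glia migration distance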
# Outline: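 Primary hNPC spheres migrating on extracellular matrix, exposed five days to a 7-point dilution series with solvent control. Oligodendrocyte migration was scored by high-content imaging of O4 immunostaining and expressed relative to radial glia distance.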
# [11] = IUF_NPC2a_radial_glia_migration_120hr: Leibniz Research Institute for Environmental Medicine (IUF) 120-hour Neural Progenitor Cell Migration Assay for Radial Glia Migration (NPC2a) (AID 2284298)
# Outline: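 In this multiplexed test, fetal hNPC spheres migrate radially on poly-D-lysine/laminin in N2 medium (37C, 5% CO2, pH 7.2-7.6) under continuous compound exposure over five days. Migration is scored at 120 h from automated Hoechst nuclear imaging.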
# [12] = biological target: sheep Cyclooxygenase-1 (Cox1), PTGS1 (gene 443551) (UniProt P05979); experiment: NVS_ENZ_oCOX1: NovaScreen (NVS) Enzymatic Assay for sheep Cyclooxygenase-1 (Cox1) (AID 2283239; active = hit-call score of the fitted dose curve at least 0.9, where 1 is the maximum;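 also: actives reduce cyclooxygenase activity so potencies are for inhibitors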)
# Outline: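 Native ovine seminal vesicle protein serves as enzyme source in this biochemical assay. Colorimetric signal is recorded 0.66 h after chemical addition, and decreases versus the DMSO control define activity.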
# [13] = biological target: Estrogen receptor beta (Homo sapiens) (UniProt Q92731); experiment: OT_ER_ERbERb_1440: Odyssey Thera (OT) 24-hour HEK293T Protein-Complementation Assay for Estrogen Receptor-beta/-beta Homodimer (AID 2283380; active = hit-call score of the fitted dose curve at least 0.9, where 1 is the maximum;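 also: scored as signal increase over DMSO baseline for both agonists and antagonists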)
# Outline: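 HEK293T cells stably expressing ER beta LBD (aa 310-547) homodimer fragment-complementation reporter, dosed 24 h. Cells formaldehyde-fixed, Draq5-stained; gain in nuclear (agonist) or nuclear plus cytoplasmic (antagonist) fluorescence versus DMSO read by laser scanning cytometry.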
# [14] = CCTE_Deisenroth_5AR_NBTE_acceptor: CCTE's 5alpha-reductase NanoBRET Target Engagement Assay - Autofluorescence Screen, Deisenroth Lab (AID 2284321); details: actives raise or lower the signal;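 also: compound fluorescence in the acceptor channel under 460 nm excitation flags autofluorescence artifacts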
# Outline: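 Chemicals diluted to a nominal 100 uM in DMSO were scanned at 460 nm excitation. Samples were read in three independent runs (n=3). Gain or loss of acceptor signal was fitted relative to DMSO.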
# [15] = TOX21_PR_BLA_Followup_Agonist_viability: Viability Assessment in the Tox21 HEK293 Progesterone Receptor (PR) Agonism Beta-lactamase Follow-Up Assay (AID 2283935; active = hit-call score of the fitted dose curve at least 0.9, where 1 is the maximum;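 also: cells exposed to compound for 16 hr at 37 °C; signal loss means lower viability so actives are cytotoxic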)
# Outline: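 Multiplexed viability counter-screen: ATP-coupled luciferase signal measured after 30 min at room temperature, following 16 hr compound treatment of PR-UAS-bla HEK293T cells grown in charcoal-stripped serum.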
# [16] = TOX21_PR_BLA_Followup_Antagonist_viability: Viability Assessment in the Tox21 HEK293 Progesterone Receptor (PR) Antagonism Beta-lactamase Follow-Up Assay (AID 2283936; active = hit-call score of the fitted dose curve at least 0.9, where 1 is the maximum;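 also: hits lower the luminescence signal meaning cytotoxicity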)
# Outline: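 PR-UAS-bla HEK293T cells (3,000/well, 2% charcoal-stripped FBS) given compound plus R5020 agonist, 16 h at 37C. CellTiter-Glo added after bla read, 30 min at room temperature; luminescence loss indicates cytotoxicity.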
# [17] = TOX21_PR_LUC_Followup_Agonist_viability: Viability Assessment in the Tox21 HEK293 Progesterone Receptor (PR) Agonism Luciferase Follow-Up Assay (AID 2283941; active = hit-call score of the fitted dose curve at least 0.9, where 1 is the maximum;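 also: loss of signal means cytotoxicity so actives lower viability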)
# Outline: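 Luminescent ATP quantitation (CellTiter-Glo) serves as the read-out; a drop flags cytotoxic compounds. Cells are HEK293-PR-A-luc grown in 10% charcoal-stripped FBS, plated 3,000/well, and exposed to compound for 16 h.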
# human Peroxisome Proliferator-activated Receptor alpha (PPARa), PPARA (gene 5465), sequence (Q07869 whole entry, looked up): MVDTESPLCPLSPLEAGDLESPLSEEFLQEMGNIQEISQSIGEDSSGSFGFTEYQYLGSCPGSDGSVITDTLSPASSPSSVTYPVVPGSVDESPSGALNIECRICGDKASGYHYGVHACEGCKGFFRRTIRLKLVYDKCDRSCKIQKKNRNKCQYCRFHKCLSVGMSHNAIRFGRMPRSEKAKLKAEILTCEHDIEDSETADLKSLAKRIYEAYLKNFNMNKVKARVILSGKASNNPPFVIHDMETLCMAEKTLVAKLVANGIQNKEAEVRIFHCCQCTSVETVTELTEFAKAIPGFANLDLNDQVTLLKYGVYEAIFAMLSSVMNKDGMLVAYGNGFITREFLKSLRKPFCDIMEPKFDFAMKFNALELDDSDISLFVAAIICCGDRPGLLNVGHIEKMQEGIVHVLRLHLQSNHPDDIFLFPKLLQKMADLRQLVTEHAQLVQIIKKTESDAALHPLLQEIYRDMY
# Estrogen receptor beta (Homo sapiens), sequence (Q92731 whole entry, looked up, the tested form may be a part): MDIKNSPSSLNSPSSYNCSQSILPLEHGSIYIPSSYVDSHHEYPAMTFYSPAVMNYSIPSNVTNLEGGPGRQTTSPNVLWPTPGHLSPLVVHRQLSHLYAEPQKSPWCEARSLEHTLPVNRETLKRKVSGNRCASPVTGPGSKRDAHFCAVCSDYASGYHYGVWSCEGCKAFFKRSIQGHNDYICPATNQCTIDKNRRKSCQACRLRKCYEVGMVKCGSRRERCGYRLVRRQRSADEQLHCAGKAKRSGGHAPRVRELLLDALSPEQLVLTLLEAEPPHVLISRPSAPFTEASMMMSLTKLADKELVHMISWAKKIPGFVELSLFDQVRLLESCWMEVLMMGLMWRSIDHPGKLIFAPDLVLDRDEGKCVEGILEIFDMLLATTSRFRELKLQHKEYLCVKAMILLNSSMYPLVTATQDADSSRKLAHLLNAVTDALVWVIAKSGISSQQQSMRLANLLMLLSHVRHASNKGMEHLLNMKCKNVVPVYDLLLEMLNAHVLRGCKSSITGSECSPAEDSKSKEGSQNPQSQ
# sheep Cyclooxygenase-1 (Cox1), PTGS1 (gene 443551), sequence (P05979 whole entry, looked up): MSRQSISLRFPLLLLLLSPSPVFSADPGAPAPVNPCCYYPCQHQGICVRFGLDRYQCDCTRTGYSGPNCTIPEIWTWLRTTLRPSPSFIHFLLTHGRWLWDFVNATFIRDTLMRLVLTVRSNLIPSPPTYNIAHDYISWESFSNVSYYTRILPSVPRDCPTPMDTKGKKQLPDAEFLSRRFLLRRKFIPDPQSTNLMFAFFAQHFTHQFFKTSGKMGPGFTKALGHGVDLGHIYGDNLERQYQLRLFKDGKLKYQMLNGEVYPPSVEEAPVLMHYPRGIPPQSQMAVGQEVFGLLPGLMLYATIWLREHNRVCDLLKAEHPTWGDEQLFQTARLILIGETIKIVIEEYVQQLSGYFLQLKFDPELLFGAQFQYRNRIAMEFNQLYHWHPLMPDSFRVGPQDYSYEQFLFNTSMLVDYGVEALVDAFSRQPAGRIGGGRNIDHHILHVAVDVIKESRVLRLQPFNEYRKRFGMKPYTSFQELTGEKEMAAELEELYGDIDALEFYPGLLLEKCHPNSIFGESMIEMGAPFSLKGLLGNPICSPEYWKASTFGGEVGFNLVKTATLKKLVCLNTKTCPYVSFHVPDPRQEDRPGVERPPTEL
smiles,measurement,setting,value
CCCCCCCCCCCCCCCC[N+](C)(C)C,AC50,[1],19.9 µM (active)
O=CNC(N1CCN(C(NC=O)C(Cl)(Cl)Cl)CC1)C(Cl)(Cl)Cl (stereo not drawn),outcome,[2],inactive
same,outcome,[3],inactive
CC1(C)[C@H](C(=O)O[C@H](C#N)c2cccc(Oc3ccccc3)c2)[C@@H]1C=C(Br)Br,AC50,[4],3.71 µM (active)
same,AC50,[5],0.641 µM (active)
same,AC50,[6],2.04 µM (active)
same,outcome,[7],inactive
same,outcome,[8],inactive
same,outcome,[9],inactive
same,outcome,[10],inactive
same,AC50,[11],0.0654 µM (active)
CNC(=O)Oc1cc(C)c(SC)c(C)c1,outcome,[2],inactive
same,outcome,[3],inactive
O=P1(NCCCl)OCCCN1CCCl (stereo not drawn),outcome,[12],inactive
CC(C)c1ccc(O)cc1,AC50,[13],50 µM (active)
same,outcome,[14],inactive
CC(C)(c1cc(Cl)c(O)c(Cl)c1)c1cc(Cl)c(O)c(Cl)c1,AC50,[1],20.2 µM (active)
same,outcome,[13],inactive
same,outcome,[15],inactive
same,outcome,[16],inactive
same,outcome,[17],inactive
Nc1ccccc1,outcome,[1],inactive
N#Cc1cc(I)c(O)c(I)c1,outcome,[15],inactive
same,outcome,[16],inactive
same,outcome,[17],inactive
Cc1cc(C)c(C2=C(OC(=O)CC(C)(C)C)C3(CCCC3)OC2=O)c(C)c1,outcome,[2],inactive
same,AC50,[3],20.7 µM (active)
c1ccc(Nc2ccc3ccccc3c2)cc1,outcome,[12],inactive
same,outcome,[2],inactive
same,outcome,[3],inactive
O=C1C=CC(=O)C=C1,AC50,[9],50 µM (active)
CC(=O)c1cc2c(cc1C)C(C)(C)C(C)CC2(C)C (stereo not drawn),outcome,[15],inactive
same,outcome,[16],inactive
same,outcome,[17],inactive
same,outcome,[14],inactive
CC(C)CCCCCCCOP(=O)(Oc1ccccc1)Oc1ccccc1,outcome,[4],inactive
same,outcome,[5],inactive
same,outcome,[6],inactive
same,outcome,[7],inactive
same,outcome,[8],inactive
same,outcome,[9],inactive
same,outcome,[10],inactive
same,outcome,[11],inactive
